From PubChem BioAssay (EPA / NIEHS) come the findings set out here.

A short description of test [1]: CCTE_Shafer_MEA_dev_firing_rate_mean: CCTE's Neural Network Formation Assay for Mean Firing Rate, Shafer Lab (AID 2284031). In outline: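 Spike frequency (spikes/recording length, averaged over active electrodes) was recorded on days 5, 7, 9 and 12 and collapsed to AUC; rat cortical cultures received compound continuously over 12 days of network development.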
Test [2] in a line: CCTE_Shafer_MEA_dev_per_burst_spike_percent: CCTE's Neural Network Formation Assay for Percent of Spikes in a Burst, Shafer Lab (AID 2284032).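 Also: fitted as a decrease in burst spike percentage below DMSO baseline.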 In short, it runs like this:
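Value is trapezoidal AUC over recordings on days 5, 7, 9 and 12 of the well-mean fraction of spikes falling in single-electrode bursts; rat cortical cultures exposed continuously from plating, treatment renewed DIV 5 and 9, fitted downward against DMSO.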

Test [3] can be described thus: CCTE_Shafer_MEA_dev_active_electrodes_number: CCTE's Neural Network Formation Assay for Number of Active Electrodes, Shafer Lab (AID 2284040; active = hit-call score of the fitted dose curve at least 0.9, where 1 is the maximum;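 also: potency for loss of active electrodes versus DMSO so lower counts are hits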). In outline:
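Counts electrodes per well firing at least 5 spikes/min, recorded on days 5, 7, 9 and 12 in rat cortical cultures dosed continuously from plating (treatment refreshed DIV 5, 9). Value is the area under the curve over recordings, fitted downward relative to DMSO.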

Test [4] is described as follows: CCTE_Shafer_MEA_dev_burst_rate: CCTE's Neural Network Formation Assay for Burst Rate, Shafer Lab (AID 2284042). In outline: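 Cells plated, treated day 0; recorded DIV 5, 7, 9, 12; fed and re-treated DIV 5, 9. Endpoint: bursts per recording time, active-electrode well mean, trapezoidal AUC, fitted in decreasing direction against DMSO baseline.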
Test [5] can be described thus: CCTE_Shafer_MEA_dev_bursting_electrodes_number: CCTE's Neural Network Formation Assay for Number of Bursting Electrodes, Shafer Lab (AID 2284043; active = hit-call score of the fitted dose curve at least 0.9, where 1 is the maximum;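 also: potency is for loss of bursting electrodes relative to DMSO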). In outline: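 Number of electrodes reaching ≥1 burst every 2 min was recorded at DIV 5, 7, 9 and 12 and collapsed as trapezoidal area under the curve. Cultures were rat cortical neurons on MEA plates, dosed continuously from plating with medium and treatment refreshed on DIV 5 and 9.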

A short description of test [6]: CCTE_Shafer_MEA_dev_burst_duration_mean: CCTE's Neural Network Formation Assay for Mean Burst Duration, Shafer Lab (AID 2284045). In outline: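 Mean single-electrode burst duration (first to last spike), averaged over bursting electrodes per well, then integrated as area-under-curve across recordings at days 5, 7, 9 and 12. Rat cortical cultures on MEAs, compound present from plating, refreshed at feeds.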

A short description of test [7]: CCTE_Shafer_MEA_dev_interburst_interval_mean: CCTE's Neural Network Formation Assay for Mean Interburst Interval, Shafer Lab (AID 2284046).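 Also: curve fitted for decrease in interburst interval relative to DMSO.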 In outline: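 Developing rat cortical networks on 48-well MEAs receive compound from the day of plating. Burst intervals from each active electrode are averaged per well, and AUC over the recording days is fitted in the negative direction against DMSO.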

Test [8] in a line: CCTE_Shafer_MEA_dev_inter_network_spike_interval_mean: CCTE's Neural Network Formation Assay for Mean Inter-network Spike Interval, Shafer Lab (AID 2284047). In short, it runs like this: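 Rat cortical cultures, 1.5 x 10^5 cells/well on 48-well MEA plates; continuous exposure days 0–12, medium and compound refreshed DIV 5, 9. Mean time between consecutive network-spike peaks; AUC across DIV 5/7/9/12; DMSO baseline, negative fitting direction.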

Test [9] is described as follows: CCTE_Shafer_MEA_dev_network_spike_number: CCTE's Neural Network Formation Assay for Number of Network Spikes, Shafer Lab (AID 2284048).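 Also: synchronized bursts across electrodes counted on days 5 7 9 12 and integrated as AUC; fit as a loss of signal meaning fewer network spikes than DMSO.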 In short, it runs like this:
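Number of network spikes (coordinated firing across electrodes) recorded on days 5, 7, 9 and 12 and summarised as area under the curve. Rat cortical cultures on MEA, continuous compound exposure with full medium/treatment exchange at DIV 5 and 9.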

Test [10] is described as follows: CCTE_Shafer_MEA_dev_network_spike_peak: CCTE's Neural Network Formation Assay for Mean Number of Electrodes in Network Spike, Shafer Lab (AID 2284049).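 Also: fitted for loss of signal meaning fewer electrodes in network spikes than DMSO.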 In short, it runs like this: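 Rat cortical primary culture, 1.5 x 10^5 cells/well, 48-well MEA (16 electrodes/well). Dosing day 0 through DIV 12, full media/compound exchange DIV 5, 9. AxIS adaptive spike detection; AUC over days 5/7/9/12; loss-of-signal vs DMSO.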

Test [11] is described as follows: CCTE_Shafer_MEA_dev_spike_duration_mean: CCTE's Neural Network Formation Assay for Mean Spike Duration, Shafer Lab (AID 2284051).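 Also: potency for a decrease in mean network spike duration versus DMSO.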 In outline:
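Readout is the average length of network spikes, clustered firing across electrodes, summed over DIV 5, 7, 9 and 12 as area under the curve. Neurons from rat cortex developed networks on MEA plates under continuous 12-day exposure.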

Test [12] is described as follows: CCTE_Shafer_MEA_dev_network_spike_duration_std: CCTE's Neural Network Formation Assay for Standard Deviation of Network Spike Duration, Shafer Lab (AID 2284052).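 Also: hits are decreases in network spike duration SD versus DMSO vehicle.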 In outline:
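Read-out is the trapezoidal area-under-the-curve across recordings made on days 5, 7, 9 and 12, fitted in the negative direction against DMSO baseline. Neurons were primary rat cortical cells treated from day 0, with treatment renewed at each feed.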

Test [13] can be described thus: CCTE_Shafer_MEA_dev_per_network_spike_spike_number_mean: CCTE's Neural Network Formation Assay for Mean Number of Spikes in a Network Spike, Shafer Lab (AID 2284053).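 Also: fitted as decrease in spikes per network spike relative to DMSO.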 In short, it runs like this: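 Continuous twelve-day exposure of developing rat cortical networks grown over 16 microelectrodes per well; spontaneous firing is captured at four time points, and the per-network-spike spike number is integrated over development by trapezoidal AUC.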

Test [14] in a line: CCTE_Shafer_MEA_dev_per_network_spike_spike_percent: CCTE's Neural Network Formation Assay for Percent of Spikes in a Network Spike, Shafer Lab (AID 2284054). In short, it runs like this: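 Metric: fraction of spikes falling in a 0.05 s window at network-spike peaks. Recordings were made on days 5, 7, 9 and 12 and collapsed by trapezoidal AUC. Cultures were rat cortical neurons on MEA plates, dosed continuously from plating, re-dosed at media changes.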

Test [15] can be described thus: UKN5_HCS_SBAD2_cell_viability: Viability Assessment in the University of Konstanz (UKN) Leist Lab Neurite Outgrowth Assay in human iPSC-derived immature Dorsal Root Ganglia Neurons (UKN5) (AID 2284056). In short, it runs like this:
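iPSC-derived immature peripheral neurons (SBAD2) seeded on Matrigel with CHIR99021, SU5402 and DAPT, dosed 1 h later for 24 h. Viability from Hoechst H-33342 and calcein-AM live staining, high-content imaging; bidirectional fit versus DMSO.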

The nature of test [16]: CCTE_Shafer_MEA_dev_LDH: CCTE's Lactate Dehydrogenase Assay for Cytotoxicity in the Neural Network Formation Assay, Shafer Lab (AID 2284068; active = hit-call score of the fitted dose curve at least 0.9, where 1 is the maximum;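 also: exposure for twelve days from plating with re-dosing on DIV 5 and 9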). In outline: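 Cytotoxicity companion to network-formation recordings: rat cortical neurons received compound over 12 days of development, re-dosed at DIV 5 and 9 feeds. Viability was inferred from LDH enzyme activity relative to DMSO.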

A short description of test [17]: UKN5_HCS_SBAD2_neurite_outgrowth: University of Konstanz (UKN) Leist Lab Neurite Outgrowth Assay in human iPSC-derived immature Dorsal Root Ganglia Neurons (UKN5) (AID 2284070). The following applies: actives raise or lower the signal. In short, it runs like this: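 Neurite area from calcein-AM high-content images after 24 h exposure (staining included), with H-33342 for viability, fitted both directions against DMSO. Cells: thawed immature SBAD2 peripheral neurons, 100.000 cells/cm2, with CHIR99021, SU5402, DAPT; dosing 1 h after seeding.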

A short description of test [18]: CCTE_Shafer_MEA_dev_AB: CCTE's Alamar Blue Assay for Cytotoxicity in the Neural Network Formation Assay, Shafer Lab (AID 2284083; active = hit-call score of the fitted dose curve at least 0.9, where 1 is the maximum;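 also: resazurin reduction fluorescence as viability of cultured neurons; twelve days of exposure from plating with re-dosing on DIV 5 and 9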). In outline: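 Fluorescent resazurin reduction serves as the viability read-out, with DMSO as negative control and baseline. Cells were primary rat cortical neurons grown on MEA plates and dosed from day 0 to day 12, treatment renewed on DIV 5 and 9.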

Test [19] can be described thus: CCTE_Shafer_MEA_dev_mutual_information_norm: CCTE's Neural Network Formation Assay for Mutual Information Normalization, Shafer Lab (AID 2284091). In short, it runs like this:
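Shared information across electrodes, tracked on days 5, 7, 9 and 12 of network development and collapsed as trapezoidal area under the curve. Rat cortical cultures were treated continuously from plating, with treatment renewed at feeds on DIV 5 and 9; DMSO baseline, negative-direction fit.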

A short description of test [20]: UKN4_HCS_LUHMES_neurite_outgrowth: University of Konstanz (UKN) Leist Lab Neurite Outgrowth Assay in human LUHMES cells (UKN4) (AID 2284206). The following applies: actives raise or lower the signal. In outline:
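After 24 h compound treatment beginning shortly after replating of 2-day-differentiated LUHMES cells, calcein-AM and H-33342 live staining allowed high-content imaging of neurite area and viability. Fitted bidirectionally against DMSO.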

Test [21] in a line: IUF_NPC1a_proliferation_area_72hr: Leibniz Research Institute for Environmental Medicine (IUF) 72-hour Neural Progenitor Cell Proliferation Area Assay (NPC1a) (AID 2284208). In short, it runs like this: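 Read-out: increase in sphere area over 72 h by automated phase-contrast imaging, fitted in positive direction versus DMSO baseline. One hNPC sphere (0.25-0.35 mm) per well in EGF/FGF medium; growth-factor withdrawal served as positive control.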

Results filed as inconclusive are left out. Activity calls are given as the source filed them. The calls were made as follows, unless noted: active = hit-call score of the fitted dose curve at least 0.9, where 1 is the maximum; inactive = score below 0.9.

With `CC(=O)[O-].CC(=O)[O-].O.O.O.[Pb+2]`, the call in test [1], in [4], in test [6], in test [7], in test [8] and in test [12] was inactive. Moreover, the compound was classed as inactive in test [17], in test [19], in [20] and in test [21]. Also, the AC50 in test [2] was 23.5 µM (active); in [3], 22.3 µM (active); in [5], 18.5 µM (active); in test [9], 2.98 µM (active); in test [10] it was 12.5 µM (active); in test [11], 22.2 µM (active). Besides, the AC50 was 20.2 µM (active) in test [13]; 15 µM (active) in test [14]; 17.7 µM (active) in test [15]; 23.7 µM (active) in test [16]; 24 µM (active) in test [18].
